Structures can show the parent of a compound that is named as a salt.
Experiments:
[1] = system: S. cerevisiae SK1 pCDA2-eGFP (USY613), sporulating; assay: CDA2-GFP sporulation assay sensitivity score (z-score vs DMSO controls); higher = stronger inhibition of sporulation, active = hit call of the paper;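 note: active if sensitivity score above 5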
[2] = system: S. cerevisiae AD1-9 (efflux-pump deficient), vegetative growth in YPD; assay: growth sensitivity score (doubling time z-score vs DMSO controls); higher = slower growth, strongly negative scores also mark growth inhibition (complete suppression), active = hit call of the paper
Summary of the method: (§1)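 Yeast (Saccharomyces cerevisiae BY4741 and AD1-9) was grown in rich medium in microtiter plates from a starting OD600 of 0.065, with optical density read every 15 min over 24 hours. The growth sensitivity score was the difference between compound and solvent-only means, divided by the solvent-only standard deviation. Every experiment had eight solvent-only wells.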

[3] = system: S. cerevisiae BY4741 (wild-type), vegetative growth in YPD; assay: as above
Summary of the method: as §1

[4] = stock concentration (mM, diluted 1:100): 8.7
[5] = stock concentration (mM, diluted 1:100): 10
[6] = stock concentration (mM, diluted 1:100): 7.3

In the case of `CC(=O)O[C@H]1C[C@@H]2CC[C@@H]3[C@H](CC[C@@]4(C)[C@H]3C[C@H]([N+]3(C)CCCCC3)[C@@H]4OC(C)=O)[C@@]2(C)C[C@@H]1[N+]1(C)CCCCC1` [Pancuronium], the “CDA2-GFP sporulation assay sensitivity score” value [1, 4] is reported as 2.51 (inactive), the growth sensitivity score [2, 4] is reported as -8.57 and the growth sensitivity score [3, 4] is reported as -0.39 (inactive).

For `Oc1ccc2c3c1O[C@H]1c4[nH]c5ccccc5c4C[C@@]4(O)[C@@H](C2)N(CC2CC2)CC[C@]314` [Naltrindole], the “CDA2-GFP sporulation assay sensitivity score” value [1, 5] was 3.11 (inactive), the growth sensitivity score [2, 5] was -3.12 and the growth sensitivity score [3, 5] was -1.11 (inactive).

With `CC(O)(CS(=O)(=O)c1ccc(F)cc1)C(=O)Nc1ccc(C#N)c(C(F)(F)F)c1` (stereo not drawn) [Bicalutamide] the “CDA2-GFP sporulation assay sensitivity score” value [1, 5] was 0.41 (inactive) and the growth sensitivity score [3, 5] was 0.66 (inactive).

For `CCCN1C[C@H](CSC)C[C@@H]2c3cccc4[nH]cc(c34)C[C@H]21` [Pergolide mesylate], the growth sensitivity score [2, 5] was 3.13 (active) and the growth sensitivity score [3, 5] was 2.05 (active).

For `CCN(CC)CCOC(=O)C(O)(c1ccccc1)c1ccccc1` [Benactyzine hydrochloride], the “CDA2-GFP sporulation assay sensitivity score” value [1, 5] was 0.09 (inactive), the growth sensitivity score [2, 5] was -0.44 (inactive) and the growth sensitivity score [3, 5] was -0.83 (inactive).

With `O=C(O)C(Cl)Cl` [Dichloroacetic acid] the “CDA2-GFP sporulation assay sensitivity score” value [1, 5] was 1.21 (inactive), the growth sensitivity score [2, 5] was 0.15 (inactive) and the growth sensitivity score [3, 5] was -0.8 (inactive).

With `CN1[C@@H]2CC(OC(=O)[C@H](CO)c3ccccc3)C[C@H]1[C@@H]1O[C@@H]12` (stereo partly drawn) the “CDA2-GFP sporulation assay sensitivity score” value [1, 6] was -0.1 (inactive), the growth sensitivity score [2, 6] was -1.56 (inactive) and the growth sensitivity score [3, 6] was -0.06 (inactive).

For `CNCC(O)c1ccc(O)cc1` (stereo not drawn) [Synephrine], the “CDA2-GFP sporulation assay sensitivity score” value [1, 5] was 4.04 (inactive), the growth sensitivity score [2, 5] was 0.18 (inactive) and the growth sensitivity score [3, 5] was -1.07 (inactive).

`c1ccc2c(c1)Nc1ccccc1S2` [Phenothiazine] was tested, and the “CDA2-GFP sporulation assay sensitivity score” value [1, 5] was 3.38 (inactive), the growth sensitivity score [2, 5] was 11.7 (active) and the growth sensitivity score [3, 5] was 5.99 (active).

With `c1ccc2c3c([nH]c2c1)CNCC3` [Tryptoline] the “CDA2-GFP sporulation assay sensitivity score” value [1, 5] was 11.7 (active), the growth sensitivity score [2, 5] was -1.27 (inactive) and the growth sensitivity score [3, 5] was -1.07 (inactive).

`C[C@]12CCC(=O)C=C1CC[C@@H]1[C@@H]2CC[C@@]2(C)[C@H]1CC[C@]2(C)O` [Methyltestosterone] was tested, and the “CDA2-GFP sporulation assay sensitivity score” value [1, 5] was 3.87 (inactive), the growth sensitivity score [2, 5] was 32.3 (active) and the growth sensitivity score [3, 5] was 3.83 (active).

In the case of `CCCCC/C=C\C/C=C\C/C=C\C/C=C\CCCC(=O)Nc1ccc(O)cc1`, the “CDA2-GFP sporulation assay sensitivity score” value [1, 5] is reported as -4.74 (inactive) and the growth sensitivity score [3, 5] is reported as 2.55 (active).

For `CN=C1CN(O)C(c2ccccc2)=c2cc(Cl)ccc2=N1` [Chlordiazepoxide], the “CDA2-GFP sporulation assay sensitivity score” value [1, 5] was 1.73 (inactive), the growth sensitivity score [2, 5] was 0.94 (inactive) and the growth sensitivity score [3, 5] was 1.44 (inactive).

`CN1C(=O)COc2c(C(=O)NC3CN4CCC3CC4)cc(Cl)cc21` (stereo not drawn) [Azasetron] was tested, and the growth sensitivity score [2, 5] was -0.58 (inactive) and the growth sensitivity score [3, 5] was -0.56 (inactive).

With `Oc1cc2c(cc1O)[C@H]1c3ccccc3CN[C@@H]1CC2` the “CDA2-GFP sporulation assay sensitivity score” value [1, 5] was -1.42 (inactive), the growth sensitivity score [2, 5] was 0.66 (inactive) and the growth sensitivity score [3, 5] was 0.31 (inactive).

`c1cncc([C@@H]2CCCN2)c1` [Nornicotine] was tested, and the “CDA2-GFP sporulation assay sensitivity score” value [1, 5] was 2.1 (inactive), the growth sensitivity score [2, 5] was -0.25 (inactive) and the growth sensitivity score [3, 5] was 0.91 (inactive).

For `CC[C@]1(O)CC[C@H]2[C@@H]3CCC4=CCCC[C@@H]4[C@H]3CC[C@@]21C` [Ethylestrenol], the “CDA2-GFP sporulation assay sensitivity score” value [1, 5] was 8.75 (active), the growth sensitivity score [2, 5] was 93.9 (active) and the growth sensitivity score [3, 5] was 2.86 (active).

With `FC(F)(F)c1cccc(N2CCNCC2)c1` the “CDA2-GFP sporulation assay sensitivity score” value [1, 5] was 0.69 (inactive), the growth sensitivity score [2, 5] was 2.22 (active) and the growth sensitivity score [3, 5] was 1.25 (inactive).

With `C[C@]12CC[C@H](O)CC1=CC[C@@H]1[C@@H]2CC[C@]2(C)C(=O)CC[C@@H]12` [Dehydroepiandrosterone] the “CDA2-GFP sporulation assay sensitivity score” value [1, 5] was 15.7 (active), the growth sensitivity score [2, 5] was 70.9 (active) and the growth sensitivity score [3, 5] was 7.64 (active).

`NCCc1ccccn1` [2-(2-aminoethyl)pyridine] was tested, and the “CDA2-GFP sporulation assay sensitivity score” value [1, 5] was -1.07 (inactive), the growth sensitivity score [2, 5] was -0.62 (inactive) and the growth sensitivity score [3, 5] was -1.35 (inactive).

With `COc1cccc(C2(O)CCCCC2CN(C)C)c1` (stereo not drawn) [Tramadol] the “CDA2-GFP sporulation assay sensitivity score” value [1, 5] was 0.06 (inactive), the growth sensitivity score [2, 5] was -0.93 (inactive) and the growth sensitivity score [3, 5] was -0.39 (inactive).

For `Oc1ccc2c3c1O[C@H]1[C@@H](O)CC[C@@]4(O)[C@@H](C2)N(CC2CCC2)CC[C@]314` [Nalbuphine], the “CDA2-GFP sporulation assay sensitivity score” value [1, 5] was -0.4 (inactive), the growth sensitivity score [2, 5] was -1.74 (inactive) and the growth sensitivity score [3, 5] was -0.96 (inactive).

With `CN1C(=O)CN=C(c2ccccc2)c2cc(Cl)ccc21` [Diazepam] the “CDA2-GFP sporulation assay sensitivity score” value [1, 5] was 4.97 (inactive), the growth sensitivity score [2, 5] was 5.55 (active) and the growth sensitivity score [3, 5] was 2.97 (active).

In the case of `O=C1Nc2ccc(Cl)cc2C(c2ccccc2Cl)=NC1O` (stereo not drawn) [Lorazepam], the “CDA2-GFP sporulation assay sensitivity score” value [1, 5] is reported as 5 (inactive), the growth sensitivity score [2, 5] is reported as 2.16 (active) and the growth sensitivity score [3, 5] is reported as -0.91 (inactive).

Reference: the supplement of paper PMC3414501
